Screens from PubChem BioAssay.
Shown is part of a subset that was picked to be rich in hits.
ROC1-CUL1 inh = inhibitors of human ROC1-CUL1 ubiquitin ligase activity | E3 ubiquitin-protein ligase RBX1 (Homo sapiens) + Cullin-1 (Homo sapiens), P62877+Q13616 | in vitro K48 di-Ub FRET, acceptor:donor ratio, 45 min | inhibition, % at 10 µM | 0.6% of 140,000 active; in the data active means inhibition above about 25%
Target sequence (P62877 whole entry, looked up): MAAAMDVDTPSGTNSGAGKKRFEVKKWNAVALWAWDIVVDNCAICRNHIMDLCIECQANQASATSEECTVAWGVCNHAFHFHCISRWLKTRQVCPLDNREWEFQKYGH
Target sequence (Q13616 whole entry, looked up): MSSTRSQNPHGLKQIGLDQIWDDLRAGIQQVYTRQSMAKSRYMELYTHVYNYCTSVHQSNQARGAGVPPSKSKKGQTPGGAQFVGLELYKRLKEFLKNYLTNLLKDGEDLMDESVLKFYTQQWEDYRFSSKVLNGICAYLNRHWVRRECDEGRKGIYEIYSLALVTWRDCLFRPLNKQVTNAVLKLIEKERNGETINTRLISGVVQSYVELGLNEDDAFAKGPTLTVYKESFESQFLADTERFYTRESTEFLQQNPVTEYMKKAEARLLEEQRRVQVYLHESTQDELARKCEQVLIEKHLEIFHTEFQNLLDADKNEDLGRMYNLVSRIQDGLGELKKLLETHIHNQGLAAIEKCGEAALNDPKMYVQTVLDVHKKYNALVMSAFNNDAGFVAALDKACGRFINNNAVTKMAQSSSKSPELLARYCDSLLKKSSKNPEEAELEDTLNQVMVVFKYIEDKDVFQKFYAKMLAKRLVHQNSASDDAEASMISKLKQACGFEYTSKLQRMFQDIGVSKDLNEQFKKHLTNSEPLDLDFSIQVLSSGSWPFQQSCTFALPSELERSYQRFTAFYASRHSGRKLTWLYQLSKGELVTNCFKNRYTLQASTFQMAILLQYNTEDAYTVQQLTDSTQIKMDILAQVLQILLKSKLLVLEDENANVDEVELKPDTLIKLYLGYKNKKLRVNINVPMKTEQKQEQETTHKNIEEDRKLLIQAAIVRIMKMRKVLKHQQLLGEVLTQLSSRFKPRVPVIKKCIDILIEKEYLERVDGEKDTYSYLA
Starred values were filed as active, the others as inactive.

`C=CCn1c(SCC(=O)Nc2cccc(C(F)(F)F)c2)nc2sc3c(c2c1=O)CCC3` gave ROC1-CUL1 inh -5.
`CCOc1cc(/C=C2\C(=O)NN(c3ccccc3)C2=O)cc(Cl)c1OCc1c(Cl)cccc1Cl` gave ROC1-CUL1 inh 86*.
`O=C(NNC(=O)c1ccccc1C(=O)O)c1ccc(Br)cc1` gave ROC1-CUL1 inh -1.
O=S(=O)(Nc1ccc(F)cc1)c1ccc(-c2ccc(Cl)cc2)cc1 was read as ROC1-CUL1 inh 1.
CCOc1cc(C2C3=C(CCCC3=O)N(CC(=O)O)C3=C2C(=O)CCC3)cc(Cl)c1OCC was read as ROC1-CUL1 inh 1.
`COc1ccccc1CCNC1CCN(c2ccc(C(=O)NCc3ccc4c(c3)OCO4)cc2)CC1` gave ROC1-CUL1 inh 1.
Screening C#CCOc1ccc(/C=C2\C(=O)N(c3cccc(F)c3)N=C2C)cc1OC returned ROC1-CUL1 inh 31*.
For O=C(Nc1ccc(Br)c2cccnc12)c1cc(F)c(F)cc1Cl the results were ROC1-CUL1 inh 4.
`CCN(CC)C(=O)C1CCCN(C2CC(=O)N(c3ccccc3)C2=O)C1` (configuration not stated) gave ROC1-CUL1 inh -6.
`CC(=O)Oc1ccc(C(=O)Nc2ccc(-c3cc(-c4ccccc4)nc(-c4ccc(NC(=O)c5ccc(OC(C)=O)cc5)cc4)n3)cc2)cc1` gave ROC1-CUL1 inh 1.
For CC(C)(C)c1ccc(C2CC(=O)C3C(=Nc4ccccc4N(C(=O)C4CC4)C3c3ccc(F)cc3)C2)cc1 (configuration not stated) the results were ROC1-CUL1 inh 2.
For CCC1CCc2c(sc(NC(=O)c3c(C)noc3C)c2C(N)=O)C1 (configuration not stated) the results were ROC1-CUL1 inh 74*.
`CCOc1ccc(/C=C2/SC(=Nc3ccc(CC)cc3)N(C)C2=O)cc1OCC` gave ROC1-CUL1 inh -9.
O=C1/C(=C\c2ccccc2)CCC/C1=C\c1ccccc1 was read as ROC1-CUL1 inh -1.
`C=CCCOc1ccc(C(=O)Oc2ccc(C#N)cc2C)cc1` gave ROC1-CUL1 inh 1.
Screening Cc1ccc(NC(=O)c2c(N)sc3c2CCC3)cc1 returned ROC1-CUL1 inh -3.
For O=C(CSc1ncccc1C(=O)O)c1ccc(O)c(O)c1 the results were ROC1-CUL1 inh 31*.
Screening Cc1cc(N2CCCC2=O)cc(C)c1S(=O)(=O)N1CCCCC1 returned ROC1-CUL1 inh 4.
`CCOC(=O)c1c2c(n(Cc3ccccc3)c1CNC(C)C)C(=O)C(=O)c1ccccc1-2` gave ROC1-CUL1 inh 103*.
Cc1cccc(OCc2nc(C#N)c(N3CCN(c4ccccc4)CC3)o2)c1 was read as ROC1-CUL1 inh 6.
`O=C1c2ccccc2-c2nc3ccc(Cl)cc3nc21` gave ROC1-CUL1 inh -2.
For CSc1ccccc1C(=O)NCc1c(C)ncc2c1CCN(C(=O)c1ccc(F)cc1Cl)C2 the results were ROC1-CUL1 inh -3.
Screening O=C1c2ccccc2COC12OCc1ccccc12 (configuration not stated) returned ROC1-CUL1 inh -8.
Screening CC(C)(C)c1ccc(S(=O)(=O)Nc2ccc(O)c(C(=O)O)c2)cc1 returned ROC1-CUL1 inh 4.
Screening Cc1nonc1C(=O)N=Nc1c2ccccc2c2nc3no[nH]c3nc12 returned ROC1-CUL1 inh 45*.
For O=C(O)CN1C(=O)/C(=C2\SC(=S)N(C(Cc3ccccc3)C(=O)O)C2=O)c2ccccc21 (configuration not stated) the results were ROC1-CUL1 inh 4.
For COC(=O)C(NNc1ccccc1)(NC(=O)Cc1ccccc1)C(F)(F)F (configuration not stated) the results were ROC1-CUL1 inh -2.
`CC(C)C(C(=O)O)n1c(O)c(C=C2C=Nc3ccccc32)sc1=S` (configuration not stated) gave ROC1-CUL1 inh 25*.
`CCc1cccc(NC(=O)C(NS(=O)(=O)c2ccc3nc(C)sc3c2)C(C)C)c1` (configuration not stated) gave ROC1-CUL1 inh 2.
For O=C1NN(c2ccccc2)C(=O)/C1=C/c1ccc2c(c1)OCO2 the results were ROC1-CUL1 inh 7.
Screening COC(=O)c1ccc(-n2c(C)ccc2C)cc1 returned ROC1-CUL1 inh 1.
Screening Cc1c(CC(Cl)(Cl)Cl)c2c(n1-c1ccc(OC(F)(F)F)cc1)CC(C)(C)CC2=O returned ROC1-CUL1 inh -3.
For Cc1ccc(-c2cn3c(n2)sc2cc(C(=O)NCCCN4CCCCC4)ccc23)cc1 the results were ROC1-CUL1 inh -65.
For CCCCC(=O)Nc1nnc(COc2ccc(C(C)(C)C)cc2)s1 the results were ROC1-CUL1 inh -1.
Screening COc1cc(/C=C2\C(=O)NN(c3ccccc3)C2=O)cc(I)c1OCCCOc1ccc(Cl)cc1 returned ROC1-CUL1 inh 0.
For COC(=O)c1sc(NC(=O)C(F)(F)F)c(C#N)c1C the results were ROC1-CUL1 inh 4.
For CCOc1cc(C(=O)Nc2ccccc2Oc2ccccc2)cc(OCC)c1OCC the results were ROC1-CUL1 inh -3.
For O=C(NC1CCCN(CC2CCCCC2)C1)c1cc[n+]([O-])cc1 (configuration not stated) the results were ROC1-CUL1 inh -7.
O=C1NC(=S)N=C1Cc1ccc(-c2cc(C(=O)O)ccc2Cl)o1 was read as ROC1-CUL1 inh 10.
For CC12CN3CC(C)(CN(C1)C3c1ccccc1Cl)C2O (configuration not stated) the results were ROC1-CUL1 inh -3.
`O=C1/C(=C/c2ccco2)SC(=S)N1c1ccccc1Br` gave ROC1-CUL1 inh -4.
`C[n+]1c2cc3ccccc3cc2n2nc3c(cc21)c1cccc2cccc3c21` gave ROC1-CUL1 inh 97*.
`O=C(NCc1cccnc1N1CCN(c2ccccn2)CC1)c1csnn1` gave ROC1-CUL1 inh 4.
`CN(C)/C=C1\C=C2C(=O)c3ccccc3N2C1=O` gave ROC1-CUL1 inh 37*.
Screening Oc1ccc(NCc2ccccc2OCc2ccccc2Cl)cc1 returned ROC1-CUL1 inh -31.
Screening O=C(/C=C/c1ccco1)Nc1scc(-c2cccs2)c1C(=O)O returned ROC1-CUL1 inh 28*.
For CCOC(=O)c1ccc(NC(=O)c2cc3cc(C)ccc3n2C)cc1 the results were ROC1-CUL1 inh 0.
`CCOC(=O)c1c(NC(=O)CCC(=O)O)sc(C)c1-c1ccc(CC(C)C)cc1` gave ROC1-CUL1 inh 91*.
Cn1c(CNC(=O)c2cccc(Cl)c2)nnc1SCC(=O)Nc1cccc2ccccc12 was read as ROC1-CUL1 inh 2.
For CCC(=O)N1CCc2c([nH]c3ccccc23)C12C(=O)Nc1ccccc12 (configuration not stated) the results were ROC1-CUL1 inh 0.
Screening C=CCn1c(CNc2cccc3ccccc23)nnc1SCC(=O)N/N=C/c1ccc(OC)cc1OC returned ROC1-CUL1 inh 7.
`Cc1cc(-c2ccc(NC(=O)c3cc(-c4ccccc4)nc4ccccc34)c(C)c2)ccc1NC(=O)c1cc(-c2ccccc2)nc2ccccc12` gave ROC1-CUL1 inh -1.
For CCOc1ccc(N2C(=O)/C(=C/c3cc(C)n(C4CCCC4)c3C)C(=O)NC2=S)cc1 the results were ROC1-CUL1 inh -4.
Screening Nc1sccc1C(=O)c1ccccc1 returned ROC1-CUL1 inh 8.
For Fc1ccc(-c2cc(-c3ccccc3)nc3ccc4ccccc4c23)cc1 the results were ROC1-CUL1 inh -12.
`O=C(Cn1c(O)c(C=C2C=Nc3ccccc32)sc1=O)N1CCOCC1` gave ROC1-CUL1 inh 3.
`COc1ccc(N(CC(=O)NCc2ccccn2)S(C)(=O)=O)cc1OC` gave ROC1-CUL1 inh -2.
